Source: PubChem BioAssay AID1376 (SRMLSC, 2008)
The whole screen tested about 220,000 compounds, of which about 530 (0.24%) were called active. The sample holds actives, similar compounds and a random draw of the others, so the mix is not that of the screen. Measured potencies and affinities stand elsewhere. Unmarked numbers belong to inactive results. No stated cut-off is given here; in the data, active means inhibition above about 13%; inconclusive means no clear call, values can overlap the other calls; inactive means below that.

Target: Bifunctional protein GlmU (Mycobacterium tuberculosis (strain ATCC 25618 / H37Rv)) (UniProt P9WMN3)
Sequence (P9WMN3 whole entry, looked up): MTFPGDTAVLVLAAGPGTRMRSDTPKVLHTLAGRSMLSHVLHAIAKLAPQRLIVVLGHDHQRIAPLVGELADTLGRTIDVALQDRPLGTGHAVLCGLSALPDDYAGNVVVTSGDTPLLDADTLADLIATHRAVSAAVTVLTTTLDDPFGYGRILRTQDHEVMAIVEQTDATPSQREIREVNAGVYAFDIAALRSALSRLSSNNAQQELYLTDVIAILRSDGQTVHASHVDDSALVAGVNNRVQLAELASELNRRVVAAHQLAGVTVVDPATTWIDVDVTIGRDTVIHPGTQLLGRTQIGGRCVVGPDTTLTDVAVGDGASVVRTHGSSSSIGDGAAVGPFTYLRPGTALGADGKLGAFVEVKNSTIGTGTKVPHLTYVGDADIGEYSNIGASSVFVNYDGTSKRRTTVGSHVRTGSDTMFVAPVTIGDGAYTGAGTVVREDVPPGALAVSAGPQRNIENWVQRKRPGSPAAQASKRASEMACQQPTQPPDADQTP
Test: inhibition of mycobacterial GlmU enzyme – biochemical, glucosamine-1-phosphate acetyltransferase (AID 1376);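 further: 0% = complete reaction with vehicle and 100% = reaction without substrate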
Settings: M. tuberculosis GlmU acetyltransferase enzyme assay; stronger effect = higher value;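 tested at 30 µM in the primary screen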

| Compound | inhibition |
| --- | --- |
| O=C(Nc1cccc(C(=O)N2CCOCC2)c1)c1cccnc1 | 2.11% |
| Cc1oc2cc(O)ccc2c(=O)c1-c1cnn(-c2ccccc2)c1 | 1.72% |
| CCCC(=O)NNc1cc(=O)c2c(=O)n(C)c(=O)n(C)c2[nH]1 | -0.71% |
| O=C(NN1C(=O)/C(=C/C=C/c2ccco2)SC1=S)c1ccncc1 | 10.6% |
| C=CCn1c(C(CC(C)C)CC(C)O)n[nH]c1=S (stereo not drawn) | -0.56% |
| Cc1cc(C)c2c(=O)n(CC(=O)NC3CCCC3)sc2n1 | 15% (active) |
| CCOc1ccc(N2C(=O)C3C(c4ccccc4)=NN(c4ccccc4)C3C2=O)cc1 (stereo not drawn) | 4.13% |
| CC(C)Oc1ccc(C2CCC(=O)NC2=O)cc1 (stereo not drawn) | 13.8% (active) |
| COC(=O)CSc1nc(N)c(C#N)c(-c2ccco2)c1C#N | 21.7% (active) |
| O=C(Nc1cccc(C(F)(F)F)c1)c1ccco1 | -3.67% |
| Cc1cc(C)n(-c2nc(C)nc(N)n2)n1 | -5.19% |
| CS(=O)(=O)N(CC(=O)Nc1cccc(F)c1)c1cccc([N+](=O)[O-])c1 | 2.56% |
| O=C(NCc1n[nH]c(=S)n1-c1cccc(C(F)(F)F)c1)c1ccc(S(=O)(=O)N2CCCC2)cc1 | -1.04% |
| CSc1nsc(/C=C/Nc2ccc(C(=O)O)cc2)c1C#N | -2.44% |
| Clc1ccc(N=c2ssnc2Cl)cc1 | 19.9% (active) |
| CCN(CC)S(=O)(=O)c1ccc(N2CCOCC2)c(NC(=S)NC(=O)c2ccco2)c1 | 14.6% (active) |
| CC1(C)Cc2c(C#N)c(N)n(-c3ccccc3)c(=O)c2CO1 | -3.12% |
| Nc1ncc(N=Nc2cc(C(=O)O)ccc2Cl)s1 | 13.8% (active) |
| CCOC(=O)CSc1nc2ccccc2c(=O)n1CC1CCCC1 | -1.38% |
| O=C(CCc1nc2ccccc2[nH]c1=O)OCc1ccc(S(=O)(=O)N2CCOCC2)cc1 | 1.61% |
| CC(C)C1Nc2c(O)cc(Cl)c([N+](=O)[O-])c2C2C=CCC21 (stereo not drawn) | 4.55% |
| Cc1[nH]c2ccccc2c1C(=O)CSc1nc2ccccc2[nH]1 | 2.48% |
| COC(=O)c1ccc2c(=O)sc(N3CCC(C(N)=O)CC3)nc2c1 | -0.93% |
| CCCC(=O)Nc1c(C)nn(C(=O)CCC)c1C | 9.51% |
| O=C(CSCc1ccc(Cl)cc1Cl)Nc1ccccc1C(=O)Nc1ccc(C(=O)O)cc1 | -3.25% |
| COc1ccccc1Cn1c(=S)[nH]c2cc(C(=O)NCc3cccnc3)ccc2c1=O | -2.96% |
| COc1ccc(N)c2c1C(=O)c1ccccc1C2=O | 11.8% |
| O=C(CNc1cccc(C(F)(F)F)c1)N/N=C/c1cn(-c2ccccc2)nc1-c1ccccc1 | -4.25% |
